Wee1 stabilizer – human Wee1 degradation inhibition, primary screen; P30291; HeLa Luc-Wee1K328M stability, luciferase luminescence; 100% = proteasome inhibitor MG132 effect; reporter increase, % at 5 µM; actives 1.2% (n = 220,000);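 active means activation above the mean of all tested compounds plus 3 SD, set per screening run, cut at about 8.8% in these data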;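 further: cells exposed to compound for 20 h before luminescence read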
DAX1 inh-1 – inhibitors of human orphan nuclear receptor DAX1 (NR0B1); P51843; HEK293 Gal4-DAX1 luciferase reporter, luminescence; inhibition, % at 6.75 µM; actives 0.99% (n = 340,000); AID 504766;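 active means inhibition above the mean over all tested compounds plus 3 SD, cut at about 4.2% in these data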;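 further: inhibition shows as a rise in luminescence from relieved DAX1 repression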
Target sequence (P51843 207-470 limits assumed): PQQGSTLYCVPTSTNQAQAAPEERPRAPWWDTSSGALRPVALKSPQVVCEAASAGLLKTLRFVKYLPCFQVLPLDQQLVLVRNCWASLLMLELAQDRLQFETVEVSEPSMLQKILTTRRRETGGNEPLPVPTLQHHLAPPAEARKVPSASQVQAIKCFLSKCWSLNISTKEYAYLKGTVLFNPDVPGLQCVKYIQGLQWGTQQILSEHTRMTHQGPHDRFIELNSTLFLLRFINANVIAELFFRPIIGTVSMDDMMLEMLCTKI
hgDAF-12 ag – hgDAF-12 agonism, primary luciferase screen. AID 687014. actives 1.8% (n = 370,000). activation, % at 6.8 µM. HEK293 GAL4-hgDAF12 UAS-luciferase reporter, agonist luminescence; normalized to butyrate control;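 active means activation above a cutoff set at the mean of all screened compounds plus 3 SD, cut at about 10% in these data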
hcDAF12 agonist – activates DAF-12 receptor from parasite H. contortus. AID 652067. activation, % at 6.8 µM. actives 1.4% (n = 370,000). HEK293 hcDAF-12 lit1-tk-luc reporter, luminescence; 0% DMSO, 100% Δ7-dafachronic acid;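 active means activation above the mean of all tested compounds plus 3 SD, cut at about 5.5% in these data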
ssDAF-12 act – S. stercoralis DAF-12 activation, primary screen. AID 652126. HEK293 ssDAF-12/GRIP1 lit1-tk-luc reporter, luminescence; % of 3 µM dafachronic acid response. actives 1% (n = 370,000). activation, % at 6.8 µM;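 active means activation above the mean over all tested compounds plus 3 SD, cut at about 0.9% in these data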
DAX1 inh-2 – DAX1 (NR0B1) inhibition, primary screen; HEK293T StAR-luciferase reporter, SF-1/DAX-1 repression relief; inhibition, % at 6.8 µM; actives 1.1% (n = 370,000); AID 652010;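 active means inhibition above the mean over all tested compounds plus 3 SD, cut at about 3.6% in these data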;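 further: higher inhibition means more luminescence from relief of DAX-1 repression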
Large screens that a line does not name were inactive. Compounds with a hit are over-represented: about 4.6% of the library has one in this group of screens.

O=C(Nc1ccccc1Br)c1cc[n+]([O-])cc1	none (no result: Wee1 stabilizer)
O=C(NC1CCCCC1)c1cc2cc(Br)ccc2o1	none (no result: Wee1 stabilizer)
Cc1ccsc1CN(C)CC(=O)NCC(=O)Nc1ccc(F)c(F)c1F	none (no result: Wee1 stabilizer)
CCCc1cc(C(=O)Cc2nc3ccccc3s2)c(O)cc1O	hcDAF12 agonist 5.7, ssDAF-12 act 0.9
O=[N+]([O-])c1ccc(Cl)c(C[n+]2cccc3ccccc32)c1	ssDAF-12 act 1.5 (no result: Wee1 stabilizer)
Nc1cccc2c1C(=O)c1ccc(Cl)cc1C2=O	DAX1 inh-2 3.7 (no result: Wee1 stabilizer)
Cc1cccc(C)c1N1CCN(CCn2c(=S)[nH]c3ccccc3c2=O)CC1	DAX1 inh-1 4.2 (no result: Wee1 stabilizer)
Nc1cccc(Oc2ccc3c(c2)C(=O)N(CC2CCCO2)C3=O)c1 (centres undefined)	hgDAF-12 ag 11
Clc1ccc(Nc2nc3cccnc3s2)cc1	hgDAF-12 ag 11
O=C(N/N=C/c1ccccc1OC(F)F)c1cc(-c2ccncc2)nc2ccccc12	Wee1 stabilizer 11
CC(C)(C)C(=O)Nc1nc2c(s1)CN(Cc1ccccc1)CC2	hgDAF-12 ag 10.6
CO[C@H]1O[C@H](CBr)[C@@H](OC(=O)c2ccccc2)[C@H](O)[C@H]1O	none (no result: Wee1 stabilizer)
CN1CCN(C(=S)c2ccc(-c3cccc(Cl)c3Cl)o2)CC1	hgDAF-12 ag 12.0
Cc1ccc(-c2csc(NC(=O)COC(=O)c3cccc(S(=O)(=O)N4CCOCC4)c3)n2)cc1	DAX1 inh-2 3.6 (no result: DAX1 inh-1)
CC(OC(=O)c1ccc(S(=O)(=O)N2CCCCC2)cc1)C(=O)Nc1ccc(C(N)=O)cc1 (centres undefined)	none (no result: Wee1 stabilizer)
COc1ccc(/C=C2/SC(=S)N(Cc3ccccc3)C2=O)cc1O	none (no result: Wee1 stabilizer)
CC(C)CN(CCNC(=O)CN1C(=O)CSc2ccc(S(=O)(=O)N3CCOCC3)cc21)CC(C)C	none
O=C(COc1ncnc2ccccc12)c1ccc(Cl)cc1	hgDAF-12 ag 11.1
CC1(C(=O)NS(=O)(=O)c2cccs2)CCN1C(=O)CC1CC1 (centres undefined)	none (no result: Wee1 stabilizer, DAX1 inh-1)
CCN(CC)S(=O)(=O)c1ccc(-c2nnc(SCC(C)=O)o2)cc1	none
CCCCCCCCN1C(=O)[C@H](CC(=O)NCC23CC4CC(CC(C4)C2)C3)C[C@@]2(C(=O)OCC)CCC=C12	none (no result: Wee1 stabilizer, DAX1 inh-1)
O=C(Nc1nnc(CC(c2ccccc2)c2ccccc2)s1)c1ccco1	DAX1 inh-1 4.5
O=C(O)CSc1nnc2n(-c3ccccc3)c(=O)c3ccccc3n12	DAX1 inh-1 5.4 (no result: Wee1 stabilizer)
Cc1cc(C)c2c(N=CN(C)C)c(C(=O)N3CCN(c4ncccn4)CC3)sc2n1	none
O=C(Nc1ccc(C(=O)O)cc1)/C(=C\C=C\c1ccccc1)NC(=O)c1ccccc1Cl	DAX1 inh-2 4.3 (no result: Wee1 stabilizer)
CCOc1cccc(/C=C/c2ccc3cccc(O)c3n2)c1OC	none (no result: Wee1 stabilizer)
COC(=O)[C@H](CC1(c2cn(S(=O)(=O)CC[Si](C)(C)C)c3ccccc23)C(=O)Nc2ccccc21)NC(=O)OC(C)(C)C (some centres undefined)	none (no result: Wee1 stabilizer, DAX1 inh-1, DAX1 inh-2)
O=C(NCc1cccnc1)Nc1ccccc1	ssDAF-12 act 1.0
CCOC(=O)c1c(C)nn(-c2ccc(NC(=O)/C=C/C(=O)O)cc2)c1C	none
Cc1cc(C)cc(NC(=O)N2c3ccccc3NC(=O)CC2C)c1 (centres undefined)	Wee1 stabilizer 9.6
O=C1c2ccccc2C(c2nnnn2-c2ccc3c(c2)OCCO3)N1CCc1ccc(O)cc1 (centres undefined)	none (no result: Wee1 stabilizer, DAX1 inh-1)
O=C(COC(=O)C1CCN(S(=O)(=O)c2ccc(Cl)c(C(F)(F)F)c2)CC1)NCC1CCCO1 (centres undefined)	none (no result: Wee1 stabilizer)
COc1ccc(Cl)cc1NC(=O)CN1C(=O)NC(Cc2c[nH]c3ccccc23)C1=O (centres undefined)	none (no result: Wee1 stabilizer)
NC(CCc1ccccc1)c1csc(Nc2nccc(C(F)(F)F)n2)n1 (centres undefined)	none (no result: Wee1 stabilizer, DAX1 inh-1)
CCN1CCN(c2nc(-c3ccccc3)nc3ccccc23)CC1	none
CC(=O)c1cccc(OCC(=O)N(CCC2=CCCCC2)c2c(N)n(Cc3ccccc3)c(=O)[nH]c2=O)c1	DAX1 inh-1 4.3 (no result: Wee1 stabilizer)

Compound activity from PubChem BioAssay.
